# Data published in the supplement of paper PMC8728848.
# The full list was thinned out, with the strongest signals kept by preference.
# B1: Na-CTL-1 (Necator americanus) (protein)
# chain: MQRSFLLLLVVLAGAWAVNTTIPLKLMGGFTPMKYQCVGRVSDIWADVLFLIESSDMITKSGFRQVIAFITATTKKMTIGQDEKQTRVGFITYGEEAKLIYDLDHWRSTEKLSDLVQKIPYVKSSGTNIAAAIALANKVFNSPTHRPNVPKVMVIVANGLKKGSQNPIPVATAFKDFGGIIITIEYTQYDNIQVPILKKIASEGYNIRSNDEDFSVRTLTNMLLQANCFCPDHYVPFRVNNPEFGCFVTAKIPSMWRDAAEMCRAVEEGKLVKVENEEKAAFIMKLVGPKKEAWIGLRYYGNKFQWTDGTKLNADDFNLWPEDIKELNGPHCVSMYQDQKDKKYYWRAGKCLEDMRYVCEVQPCSASNYCSEPVFMYRQKHRALLPAPPPPPN
# Legend:
# Test in all cases: glycan array binding signal (z-score within array); higher = stronger binding
# Settings in all cases: glycan notation: IUPAC condensed, linker removed
# GalNAc(b1-4)GlcNAc = biological target: GalNAc(b1-4)GlcNAc
# Method in brief: (§1)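 The binding signal is a Z-score computed within each array and averaged over linkers. Arrays of the same protein sequence at different concentrations or buffers were also averaged together. Data originate from 3228 arrays in the Consortium for Functional Glycomics database, kept only where the protein sequence was available.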
# [1] = biological target: Glc(a1-4)Glc(a1-4)Glc(a1-4)Glc
# Method in brief: as §1
# [2] = biological target: GlcNAc(b1-2)[GlcNAc(b1-4)]Man(a1-3)[GlcNAc(b1-4)][GlcNAc(b1-2)[GlcNAc(b1-6)]Man(a1-6)]Man(b1-4)GlcNAc(b1-4)[Fuc(a1-6)]GlcNAc
# Method in brief: as §1
# [3] = biological target: GlcNAc(b1-3)Gal(b1-4)GlcNAc
# Method in brief: as §1
# [4] = biological target: GlcNAc(b1-3)Gal(b1-4)GlcNAc(b1-3)Gal(b1-4)GlcNAc(b1-3)Gal(b1-4)GlcNAc(b1-2)[GlcNAc(b1-3)Gal(b1-4)GlcNAc(b1-3)Gal(b1-4)GlcNAc(b1-3)Gal(b1-4)GlcNAc(b1-6)]Man(a1-6)[GlcNAc(b1-3)Gal(b1-4)GlcNAc(b1-3)Gal(b1-4)GlcNAc(b1-3)Gal(b1-4)GlcNAc(b1-2)Man(a1-3)]Man(b1-4)GlcNAc(b1-4)[Fuc(a1-6)]GlcNAc
# Method in brief: as §1
# [5] = biological target: GlcNAc(b1-3)[GlcNAc(b1-6)]Gal(b1-4)GlcNAc
# Method in brief: as §1
# [6] = biological target: Man(a1-2)Man(a1-2)Man(a1-3)Man
# Method in brief: as §1
# [7] = biological target: Man(a1-2)Man(a1-3)[Man(a1-6)]Man(a1-6)[Man(a1-2)Man(a1-3)]Man(b1-4)GlcNAc(b1-4)GlcNAc
# Method in brief: as §1
# Man(a1-6)Man = biological target: Man(a1-6)Man
# Method in brief: as §1
# [8] = biological target: Neu5Ac(a2-3)Gal(b1-3)GalNAc(b1-4)[Neu5Ac(a2-3)]Gal(b1-4)Glc
# Method in brief: as §1
# [9] = biological target: Neu5Ac(a2-3)Gal(b1-3)[Fuc(a1-4)]GlcNAc(b1-3)Gal(b1-3)[Fuc(a1-4)]GlcNAc
# Method in brief: as §1
# Neu5Ac(a2-3)Gal(b1-4)Glc = biological target: Neu5Ac(a2-3)Gal(b1-4)Glc
# Method in brief: as §1
# [10] = biological target: Neu5Ac(a2-3)[GalNAc(b1-4)]Gal(b1-4)GlcNAc
# Method in brief: as §1
# Neu5Ac(a2-6)Gal(b1-4)Glc = biological target: Neu5Ac(a2-6)Gal(b1-4)Glc
# Method in brief: as §1
# [11] = biological target: Neu5Ac(a2-6)Gal(b1-4)GlcNAc(b1-2)Man(a1-3)[Neu5Ac(a2-6)Gal(b1-4)GlcNAc(b1-2)Man(a1-6)]Man(b1-4)GlcNAc(b1-4)[Fuc(a1-6)]GlcNAc
# Method in brief: as §1
# [12] = biological target: Neu5Ac(a2-6)GlcNAc(b1-4)GlcNAc(b1-4)GlcNAc
# Method in brief: as §1
# [13] = biological target: Neu5Ac(a2-8)Neu5Ac(a2-8)Neu5Ac(a2-3)Gal(b1-4)Glc
# Method in brief: as §1
binder,measurement,setting,value
B1,glycan array binding signal (z-score),GalNAc(b1-4)GlcNAc,1.86
same,glycan array binding signal (z-score),[1],-0.045
same,glycan array binding signal (z-score),[2],-0.111
same,glycan array binding signal (z-score),[3],-0.383
same,glycan array binding signal (z-score),[4],1.69
same,glycan array binding signal (z-score),[5],-0.476
same,glycan array binding signal (z-score),[6],0.039
same,glycan array binding signal (z-score),[7],0.06
same,glycan array binding signal (z-score),Man(a1-6)Man,-0.528
same,glycan array binding signal (z-score),[8],0.065
same,glycan array binding signal (z-score),[9],-0.347
same,glycan array binding signal (z-score),Neu5Ac(a2-3)Gal(b1-4)Glc,2.35
same,glycan array binding signal (z-score),[10],-0.222
same,glycan array binding signal (z-score),Neu5Ac(a2-6)Gal(b1-4)Glc,-0.543
same,glycan array binding signal (z-score),[11],0.041
same,glycan array binding signal (z-score),[12],1.95
same,glycan array binding signal (z-score),[13],-0.34
